Screening data as filed in PubChem.
Compounds with a hit are over-represented: about 6.9% of the library has one in this group of screens.
HCV NS3h FP – blocks HCV NS3 helicase binding to DNA | NS3h Cy5-dT15 DNA binding, fluorescence polarization | 1.6% of 16,000 active | inhibition, % at 100 µM | AID 687043;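 active = inhibition above the average over every tested compound plus 3 SD, cut at about 40% in these data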
Cy5 interf NS3h – counter-screen for HCV NS3 helicase inhibitors: fluorescence interference; Cy5-dT15 DNA with NS3h; actives lie on both sides; signal over control mean, under 1 quenches; 6% of 16,000 active; AID 720488; fluorescence interference ratio at 100 µM;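 active = compound fluorescence over control fluorescence at most 0.8, a quencher, or at least a set upper limit, an enhancer; inactive = ratio between 0.8 and the set upper limit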
An asterisk follows results filed as active.

SMILES | HCV NS3h FP | Cy5 interf NS3h
COc1ccc(N(CC(=O)Nc2ccc(C(C)C)cc2)S(C)(=O)=O)c(OC)c1 | 17.6 | 1
O=C(CSc1nc2ccccc2o1)c1ccc(-c2ccccc2)cc1 | 2.2 | 0.628*
Cc1ccc(C(=O)N/C(=C\c2ccccc2F)c2nc(=S)[nH][nH]2)cc1 | 6.6 | 0.884
COc1ccc2c(=O)cc(C(Cl)(Cl)Cl)oc2c1 | 15.2 | 0.654*
O=C(Nc1ccc(F)cc1)/C(=C\c1cccs1)NC(=O)c1ccccc1 | 2.2 | 1.02
CCCCN1C(=O)/C(=C/c2c(NCCCn3ccnc3)nc3c(C)cccn3c2=O)SC1=S | 15.5 | 0.904
CC(C)(C)N1C(=O)NC(=O)C(=Cc2ccc([N+](=O)[O-])s2)C1=O | 39.8 | 0.883
COc1ccc(N2C(=O)/C(=C3/C(=O)N(Cc4ccccc4F)c4ccccc43)SC2=S)cc1 | 7.4 | 1.2*
N#Cc1ccccc1N=C1C(=O)Nc2ccccc21 | 3.6 | 1.08
CCCOc1ccc(/C=C2/C(=O)NC(=O)N2C(C)=O)cc1OC | 8.2 | 1.15
O=C(Cc1ccc(Cl)cc1)Nc1ccc(Cl)cn1 | 9.5 | 0.868
COC(=O)c1c(C)oc2ccc(OC(=O)c3ccccc3)cc12 | 8.1 | 0.996
Cc1cc(/C=C2\C(=O)NC(=O)N(c3cccc(F)c3)C2=O)c(C)n1C | 6.8 | 1.09
CC1C(c2ccccc2)NC(c2ccccc2)C(C)C1(O)c1ccccc1 (stereo not given) | 4.2 | 0.684*
c1ccc(N(c2ccccc2)c2nc(-n3cnc4ccccc43)nc(-n3cnc4ccccc43)n2)cc1 | 0.0 | 1.01
O=C(O)c1cccc(C(=O)O)c1N(c1ccccc1)c1ccccc1 | 2.6 | 1
COc1cc(OC)c(OC)cc1CN1CCN(S(C)(=O)=O)CC1 | -15.6 | 1.01
N/C(=N/OC(=O)c1ccccc1I)c1ccc(Cl)cc1 | 9.7 | 0.897
COCP(=O)(c1ccccc1)c1ccccc1 | -8.6 | 0.912
CS(=O)(=O)N1CCN(Cc2ccc(Cl)cc2)CC1 | -14.1 | 1.06
O=C1OC(c2ccccc2F)=N/C1=C\c1ccccc1[N+](=O)[O-] | 5.0 | 0.994
O=C(CCN1C(=O)c2ccccc2C1=O)NCc1ccccn1 | 6.7 | 0.966
COc1ccc(N2C(=O)c3ccc(OCCOc4ccc5c(c4)C(=O)N(c4ccc(OC)cc4)C5=O)cc3C2=O)cc1 | 2.2 | 0.643*
CC(=O)c1ccc(NC(=S)NC(=O)/C=C/c2ccccc2)cc1 | 5.1 | 1.06
N#Cc1cc([N+](=O)[O-])ccc1N=Cc1ccc(C#Cc2ccccc2)cc1 | 9.7 | 0.793*
SMILES | HCV NS3h FP | Cy5 interf NS3h
Cc1ccccc1CC(CC(=O)O)C(=O)O (stereo not given) | 1.3 | 1.02
N/C(=N/OC(=O)c1ccc(I)cc1)c1ccc([N+](=O)[O-])cc1 | 3.3 | 0.953
Cc1nc(=O)c(-c2ccccc2)c(C)n1-c1ccc(OCC(=O)O)cc1 | -3.7 | 1.09
COc1ccc(C(=O)Nc2ccc(C(=O)O)cc2)cc1 | -3.1 | 1.22*
COc1ccccc1C1NC(=S)NC(C)=C1C(=O)Nc1ccc(C)c(Cl)c1 (stereo not given) | 1.4 | 1.03
O=C(Nc1ccccc1C(=O)Nc1ccccn1)c1ccco1 | 42.4* | 1.06
COc1cccc(NC(=O)/C(=C/c2ccc(C)o2)NC(=O)c2ccccc2)c1 | 15.0 | 0.711*
COc1cc(NC(=O)c2cc3nc(-c4ccc5c(c4)OCO5)cc(C(F)(F)F)n3n2)c(OC)cc1Cl | 10.0 | 1.11
COC(=O)c1ccc(Cl)c(NC(=O)NC(c2ccccc2)c2ccccc2)c1 | -3.3 | 1.01
CCN(CC)c1ccc(/C=N\N2C(=O)c3ccccc3C2=O)cc1 | 7.3 | 1.22*
COc1ccc(OC)c(NC(=O)C2c3ccccc3Oc3ccccc32)c1 | 13.1 | 1.03
CC1=C(C(=O)Nc2cccc(Cl)c2)C(c2ccc(C)cc2)NC(=O)N1 (stereo not given) | -1.7 | 0.911
COc1ccc2c(c1[N+](=O)[O-])CCC/C2=N\OC(=O)c1cccc2ccccc12 | 0.3 | 1.01
CS(=O)(=O)c1ccc2nc(NC(=O)c3ccc(Cl)c(Cl)c3)sc2c1 | -25.7 | 0.712*
O=C(Nc1ccccc1C(=O)Nc1ccccn1)c1ccccc1F | 8.7 | 0.946
Cc1ccc(OCC(=O)NNC(=O)Cc2ccc(Cl)cc2)c(C)c1 | 1.7 | 1.04
O=C(Nc1ccc(S(=O)(=O)Nc2ncccn2)cc1)c1cccs1 | 1.9 | 1.05
O=C(c1cc2n(n1)C(C(F)(F)F)CC(c1ccc3c(c1)OCO3)N2)N1CCN(C(c2ccccc2)c2ccccc2)CC1 (stereo not given) | 0.3 | 1.01
CN(C)c1ccc(NC2=NS(=O)(=O)c3ccccc32)cc1 | 0.3 | 0.945
COc1ccc(NC(=O)CSc2ccncc2)c([N+](=O)[O-])c1 | -0.6 | 0.64*
O=C(Cc1ccc(Cl)cc1)Nc1cccnc1 | 18.6 | 0.714*
CS(=O)(=O)N1CCN(Cc2ccccc2Br)CC1 | -2.5 | 0.67*
Nc1cccc(C(=O)Nc2ccccc2)c1 | 0.9 | 0.989
CCc1ccc(NC(=O)c2ccc(C)c([N+](=O)[O-])c2)cc1 | -5.0 | 1.01
Cc1cc(NC(=O)c2ccc(Cl)cc2)ccc1-c1cc2ccccc2oc1=O | 3.1 | 0.659*
SMILES | HCV NS3h FP | Cy5 interf NS3h
Cc1ccc(C2CC(C(F)(F)F)n3nc(C(=O)N4CCN(c5ccc(F)cc5)CC4)cc3N2)cc1 (stereo not given) | 6.4 | 0.92
C/C(=N/N=C1\NC(=O)C(CC(=O)Nc2ccc([N+](=O)[O-])cc2)S1)c1ccc(F)cc1 (stereo not given) | 25.5 | 1.03
COc1ccc(-c2cn3cccc(C)c3n2)cc1Br | 17.0 | 0.807
CC(O)c1cccc(NC(=O)c2cc3n(n2)C(C(F)(F)F)CC(c2ccc(F)cc2)N3)c1 (stereo not given) | 14.7 | 0.959
Cc1cccc(Nc2cc(C)c(C#N)c3nc4ccccc4n23)c1 | 3.5 | 1.05
CCCS(=O)(=O)c1c(S(=O)(=O)CCC)c2ccccn2c1C(=O)c1ccc([N+](=O)[O-])cc1 | 12.7 | 1.08
Cc1ccccc1OCC(=O)O/N=C(/N)Cc1cccs1 | 7.4 | 1.03
CC(C)C(=O)Nc1ccc2oc(-c3ccc(Cl)cc3)nc2c1 | 10.5 | 0.503*
C/C(=N/NC(N)=O)C1CC1(C)C(C)(C)C (stereo not given) | 44.1* | 1.03
O=C1NC(=NS(=O)(=O)c2ccccc2)S/C1=C\c1cccnc1 | 2.7 | 1.03
COc1ccc(-c2cc(C(F)(F)F)n3nc(C(=O)N4CCc5ccccc5C4)cc3n2)cc1 | 9.4 | 0.971
O=C(O)C(Cc1ccccc1)N1C(=O)/C(=C/c2cccc(Br)c2)SC1=S (stereo not given) | 33.4 | 0.885
O=C(O)CCCC(=O)OCc1ccco1 | 48.0* | 0.996
COc1ccc(NC(=O)c2ccc(C)c([N+](=O)[O-])c2)cc1 | 13.3 | 0.736*
Cc1ccc(OCC(=O)Nc2ccc(C)cc2[N+](=O)[O-])cc1 | 19.2 | 1.05
CCc1cc(C)cc(OCCn2cc(C=C3C(=O)NC(=S)NC3=O)c3ccccc32)c1 | -10.7 | 1.04
COc1ccccc1CN1CCN(S(C)(=O)=O)CC1 | 5.0 | 0.77*
O=C(O)c1cccc(-c2ccc(/C=C3\SC(=O)N(c4ccc(Cl)cc4)C3=O)o2)c1 | 18.6 | 0.765*
Cc1ccc(C2CC(C(F)(F)F)n3nc(C(=O)N4CCN(c5ccc(F)cc5)CC4)c(Cl)c3N2)cc1 (stereo not given) | 10.5 | 0.49*
